{
  "source": "ChEMBL document CHEMBL1857833",
  "about": "“Screening and optimization of specific chemical series against human African Trypanosomiasis (HAT)”",
  "note": "Hit rate of the full screen: of about 4,400 compounds, about 390 (8.9%) showed an effect of 50% or more. Many of the other results were omitted from the sample, so strong results are more common in it than they were.",
  "data": [
    {"tested_on": "Trypanosoma brucei", "assay": "DNDI: Inhibition of Human African Trypanosomiasis, SBRI 427, in vitro at 2 ug.mL-1", "assay_type": "functional", "units": {"% inhibition": "%"}, "values": [
      {"molecule": "CN(C)CCNCc1coc(-c2cccc3ccccc23)n1", "% inhibition": 22},
      {"molecule": "COc1cc(-c2nc(CNC(C)c3cccc4ccccc34)co2)cc(OC)c1OC", "note": "(stereo not given)", "% inhibition": -4},
      {"molecule": "Cc1cc(C)cc(CN/C(=N\\O)c2ccc(C)nc2Oc2cc(C)cc(C)c2)c1", "% inhibition": 41},
      {"molecule": "CCCCCCC(C)NCc1coc(-c2ccc(O)cc2)n1", "note": "(stereo not given)", "% inhibition": 52},
      {"molecule": "COc1ccccc1Oc1ncccc1/C(=N/O)N1C(C)CCCC1C", "note": "(stereo not given)", "% inhibition": 9},
      {"molecule": "CSc1ccc(Oc2ncccc2/C(=N/O)NCc2cccnc2)cc1C", "% inhibition": 10},
      {"molecule": "O/N=C(\\NC1CCCC1)c1ccnc(Oc2cc(Cl)ccc2Cl)c1", "% inhibition": 94},
      {"molecule": "Cc1ccc(Oc2cc(/C(=N/O)NCc3ccccc3C)ccn2)c(C)c1", "% inhibition": 42},
      {"molecule": "CCC1CCCCN1Cc1coc(-c2cccc3ccccc23)n1", "note": "(stereo not given)", "% inhibition": 84},
      {"molecule": "O/N=C(\\NCc1c(F)cccc1F)c1cccnc1Oc1c(F)cccc1F", "% inhibition": 95},
      {"molecule": "CN(Cc1cccnc1)/C(=N\\O)c1ccnc(Oc2cccc(F)c2)c1", "% inhibition": 2},
      {"molecule": "O/N=C(/c1cccnc1Oc1ccccc1Cl)N1CCN(C2CCCC2)CC1", "% inhibition": -2},
      {"molecule": "O/N=C(\\NCc1c(F)cccc1F)c1ccnc(Oc2ccc(F)c(Cl)c2)c1", "% inhibition": 30},
      {"molecule": "Cc1cccc(CNCc2coc(-c3cccc(C)c3)n2)c1", "% inhibition": -10},
      {"molecule": "O/N=C(\\NCc1cccs1)c1cccnc1Oc1ccc2oc3ccccc3c2c1", "% inhibition": 75},
      {"molecule": "O/N=C(\\NCc1ccccc1F)c1cccnc1Oc1ccc(F)cc1", "% inhibition": 51},
      {"molecule": "COc1ccc(Oc2cc(/C(=N/O)NCC(C)C)ccn2)cc1", "% inhibition": 93},
      {"molecule": "Brc1ccccc1-c1nc(CNC2CCCCCCCCCCC2)co1", "% inhibition": 59},
      {"molecule": "Cc1ccc(Oc2cc(/C(=N/O)NC3CCCC3)ccn2)c2c1CCC2", "% inhibition": 11},
      {"molecule": "COc1cc(C)ccc1Oc1nc(C)ccc1/C(=N/O)Nc1ccc(C(C)C)cc1", "% inhibition": 8},
      {"molecule": "CN(/C(=N\\O)c1cccnc1OCc1cccc(F)c1)c1ccccc1", "% inhibition": 98},
      {"molecule": "Cc1cc(Oc2ccc(/C(=N/O)N3CCCC3C)cn2)cc(C(C)C)c1", "note": "(stereo not given)", "% inhibition": 93},
      {"molecule": "Cc1cccc(Oc2ncccc2/C(=N/O)N(C)C2CCCCC2)c1C", "% inhibition": -1},
      {"molecule": "Cc1ccc(Oc2cc(/C(N)=N/O)ccn2)c2c1CCC2", "% inhibition": 16},
      {"molecule": "CN(Cc1ccccc1)Cc1coc(-c2cccc3ccccc23)n1", "% inhibition": -2},
      {"molecule": "Cn1nc(C(C)(C)C)cc1NCc1coc(-c2ccc(C(C)(C)C)cc2)n1", "% inhibition": -5},
      {"molecule": "Cc1ccc(/C(=N/O)N2C(C)CCCC2C)c(Oc2cccc(F)c2)n1", "note": "(stereo not given)", "% inhibition": 15},
      {"molecule": "CC(C)c1ccc(Oc2ncccc2/C(N)=N/O)cc1", "% inhibition": 16},
      {"molecule": "O/N=C(\\NCc1ccncc1)c1cccnc1Oc1ccc2oc3ccccc3c2c1", "% inhibition": 10},
      {"molecule": "CN(CCc1ccccc1)Cc1coc(-c2ccc(Cl)cc2Cl)n1", "% inhibition": 11},
      {"molecule": "COCCN(Cc1coc(-c2cccc3ccccc23)n1)C(C)C", "% inhibition": 6},
      {"molecule": "COc1ccc(-c2nc(CN(C)c3ccc(OC)cc3)co2)cc1", "% inhibition": 6},
      {"molecule": "CCN(Cc1ccccc1)Cc1coc(-c2cccc(OC)c2)n1", "% inhibition": -7},
      {"molecule": "CCc1ccc(Oc2ccc(/C(=N/O)NC(CC)CC)cn2)cc1", "% inhibition": 7},
      {"molecule": "COc1ccc(Oc2ncccc2/C(=N/O)NCc2cc(C)cc(C)c2)cc1", "% inhibition": 79},
      {"molecule": "CC1CC(C)CN(/C(=N\\O)c2ccc(Oc3ccc4ccccc4c3)nc2)C1", "note": "(stereo not given)", "% inhibition": -15},
      {"molecule": "Cc1cc(N/C(=N\\O)c2ccc(C)nc2Oc2ccc3oc4ccccc4c3c2)on1", "% inhibition": 20},
      {"molecule": "COc1ccc(-c2nc(CNCC3CCCCC3)co2)cc1", "% inhibition": 10},
      {"molecule": "Cc1cc(C)cc(Oc2nc(C)ccc2/C(=N/O)NC2CC(C)CC(C)(C)C2)c1", "note": "(stereo not given)", "% inhibition": -4},
      {"molecule": "COc1ccc(-c2nc(CN3CCN(c4cccc(Cl)c4)CC3)co2)cc1", "% inhibition": 10},
      {"molecule": "O/N=C(/c1ccnc(Oc2ccc(F)c(Cl)c2)c1)N1CCN(c2ccc(F)cc2)CC1", "% inhibition": 34},
      {"molecule": "CCOc1ccccc1CN/C(=N\\O)c1cccnc1OC1CCC1", "% inhibition": 5},
      {"molecule": "COc1ccc(CCN(C)Cc2coc(-c3ccc(O)cc3)n2)cc1OC", "% inhibition": -29},
      {"molecule": "CC1CC(C)CN(/C(=N\\O)c2cccnc2Oc2ccccc2)C1", "note": "(stereo not given)", "% inhibition": 10},
      {"molecule": "Cc1ccccc1-c1nc(CN2CCN(c3ccc(F)cc3)CC2)co1", "% inhibition": -10},
      {"molecule": "CCCN(CC1CC1)/C(=N\\O)c1cccnc1Oc1ccccc1OC", "% inhibition": 24},
      {"molecule": "COCCN(CCOC)Cc1coc(-c2ccc(C(C)(C)C)cc2)n1", "% inhibition": -1},
      {"molecule": "COc1cccc(-c2nc(CN(C)CCC#N)co2)c1", "% inhibition": 4},
      {"molecule": "O/N=C(\\NCC1CCCCC1)c1cccnc1Oc1c(F)cccc1F", "% inhibition": 99},
      {"molecule": "Cc1cccc(Oc2ncccc2/C(=N/O)NCc2cccs2)c1C", "% inhibition": 3},
      {"molecule": "COc1ccc(Oc2ncccc2/C(=N/O)NCCN2CCOCC2)cc1", "% inhibition": -10},
      {"molecule": "CCOc1ccccc1CN/C(=N\\O)c1ccc(Oc2ccc(Cl)cc2)nc1", "% inhibition": 1},
      {"molecule": "COc1ccc(Oc2ncccc2/C(=N/O)NCc2cccnc2)cc1", "% inhibition": -2},
      {"molecule": "Cc1cccc(N2CCN(Cc3coc(-c4ccc(Br)cc4)n3)CC2C)c1", "note": "(stereo not given)", "% inhibition": 15},
      {"molecule": "CCOc1ccccc1CN/C(=N\\O)c1cccnc1Oc1ccc2oc3ccccc3c2c1", "% inhibition": 14},
      {"molecule": "Cc1ccc(/C(=N/O)N2CCCCC2)c(Oc2ccc3oc4ccccc4c3c2)n1", "% inhibition": 7},
      {"molecule": "COc1ccc(-c2nc(CNC(c3ccccc3)c3ccccc3)co2)cc1", "% inhibition": -28},
      {"molecule": "CSc1ccccc1Oc1ncccc1/C(=N/O)N1CCCCC1", "% inhibition": 8},
      {"molecule": "Cc1cc(C)n(/C(=N\\O)c2ccc(Oc3ccc4ccccc4c3)nc2)n1", "% inhibition": 12},
      {"molecule": "Clc1ccccc1-c1nc(CNC(c2ccccc2)c2ccccc2)co1", "% inhibition": 6},
      {"molecule": "CCC(C)(C)N/C(=N\\O)c1ccc(C)nc1Oc1cc(C)cc(C)c1", "% inhibition": 24},
      {"molecule": "CCOc1cccc(-c2nc(CN(CCC#N)C3CCCCC3)co2)c1", "% inhibition": 18},
      {"molecule": "COc1ccc(Oc2ncccc2/C(=N/O)Nc2ccccc2)cc1", "% inhibition": -9},
      {"molecule": "CCCCN(C)Cc1coc(-c2cccs2)n1", "% inhibition": 15},
      {"molecule": "CCN(/C(=N\\O)c1ccnc(Oc2ccc(F)c(Cl)c2)c1)C(C)C", "% inhibition": 14}
    ]}
  ]
}
